# The campaign covered roughly 16,000 compounds. About 5,800 (36%) were called active. Another 23% or so got no clear call; they are omitted. The list shows a part of the results. A number with no mark means an inactive call. Calls come from the whole dose curve; as a rule, active = well fitted curve in the direction sought with a large enough effect; inconclusive = small, poorly fitted or top-dose-only effect, or effect the other way; inactive = no such curve, though single readings can be large or run the other way.
# Target: Cytochrome P450 2C19 (Homo sapiens) (UniProt P33261)
# Sequence (P33261 whole entry, looked up): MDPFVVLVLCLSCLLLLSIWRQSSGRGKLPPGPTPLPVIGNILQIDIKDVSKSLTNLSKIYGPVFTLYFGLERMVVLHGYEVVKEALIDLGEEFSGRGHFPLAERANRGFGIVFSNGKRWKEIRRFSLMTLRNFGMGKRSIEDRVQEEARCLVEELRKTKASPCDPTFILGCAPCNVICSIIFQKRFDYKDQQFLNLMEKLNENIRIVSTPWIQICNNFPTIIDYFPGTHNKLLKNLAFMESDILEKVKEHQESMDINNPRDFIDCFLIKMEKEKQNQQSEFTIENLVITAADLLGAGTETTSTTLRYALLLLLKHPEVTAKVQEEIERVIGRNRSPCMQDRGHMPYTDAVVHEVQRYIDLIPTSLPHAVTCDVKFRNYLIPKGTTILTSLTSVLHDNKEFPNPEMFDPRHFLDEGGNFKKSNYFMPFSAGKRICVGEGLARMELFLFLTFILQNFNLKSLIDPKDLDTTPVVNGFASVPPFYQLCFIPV
# Assay: Cytochrome panel assay with activity outcomes
# Conditions: recombinant CYP, pro-luciferin dealkylation, luminescence, p450-cyp2c19; series mostly up to 57.1 µM
# % is set by controls: 0 for no effect and ±100 for the full control effect.
Structure (SMILES),"activity, negative = inhibition",AC50
CCCCOc1ccc(/C=C/C(=O)NCCc2nc3ccccc3[nH]2)cc1,,3.98 µM (active)
COc1ccc(-n2c(=O)c(-c3ccc(F)cc3)nc3cncnc32)cc1,,inactive
O=C(O)CCc1ccc(-c2ccc(Cl)cc2)n1CCC(=O)O,,inactive
CSc1nc2ccccc2cc1/C=C(\C#N)c1cccc(C)c1,,3.55 µM (active)
Cn1c(=O)c2c(ncn2CC(COCc2ccccc2Cl)OCc2ccccc2Cl)n(C)c1=O (centres undefined),,8.91 µM (active)
C=CCSc1nnc(NC(=O)COc2ccc3ccccc3c2)s1,,2.24 µM (active)
O=C(CN1CCN(c2ncccn2)CC1)NCCC1=CCCCC1,,4.47 µM (active)
Fc1ccc2c(c1)C(c1ccncc1)=NNC(c1ccc(Cl)cc1)=N2,,0.224 µM (active)
Cc1ccccc1C1C(C#N)=C2N=C(N)c3c(sc4c3CCCCC4)N2C2=C1C(=O)CC(C)(C)C2 (centres undefined),,6.31 µM (active)
CC(C)(C)C(=O)N1CCC(O)(CS(=O)(=O)Cc2ccc(Cl)cc2)CC1,,inactive
Cc1ccccc1-c1ccc2ncnc(N3CCN(C)CC3)c2c1,,inactive
O=C(O)CC[C@@H](C(=O)O)N1C(=O)c2ccccc2C1=O,,inactive
CCN1C(=O)[C@H]2[C@H]3[C@H](O)[C@H](O)C/C(=N/OCC(C)C)[C@H]3CC[C@@H]2C1=O,28.2% [at 11.4 µM],
CC(C)CCN1C(=O)c2ccc(-c3nc4ccccc4c(=O)o3)cc2C1=O,,14.1 µM (active)
CCOC(=O)Cc1csc(NC(=O)c2ccc(S(=O)(=O)N3CCCCC3)cc2)n1,,14.1 µM (active)
O=C1OC(OC2CCCCC2)(c2ccccc2)c2ccccc21 (centres undefined),,7.94 µM (active)
COc1ccc(-n2c(=O)c(CCc3ccccc3)nc3cnc(OC)nc32)cc1,,6.31 µM (active)
CN1CCN(c2ncc3ncc(=O)n(Cc4cccs4)c3n2)CC1,,inactive
COc1ccccc1N1CCN(CCCCN2C(=O)c3ccccc3C2=O)CC1,,inactive
c1ccc2c(Nc3ccncc3)nc(-c3ccc4c(c3)OCO4)nc2c1,,3.98 µM (active)
Cc1noc(C)c1C(=O)N1CCC[C@@]2(CCN(C(=O)Nc3ccccc3)C2)C1,,inactive
COc1ccc(/C(C)=N/NC(=O)c2ccc(N(C)C)cc2)cc1,,inactive
COC(=O)[C@@]1(Cc2ccc(F)cc2)[C@H]2c3cc(C(=O)N4CCCC4)n(CCc4ccc(O)c(O)c4)c3C[C@H]2CN1C(=O)c1ccccc1,,15.8 µM (active)
COc1ccc(NC(=O)CSc2nc3ccccc3c(=O)n2CCC(=O)N2CCCCC2)cc1,,0.794 µM (active)
N#C/C(=C\Nc1ccccn1)C(=O)c1ccco1,-6.24% [at 11.4 µM],

Structure (SMILES),"activity, negative = inhibition",AC50
Cc1ccc(N2C(=O)C(Cl)=C(NCc3ccccc3)C2=O)c(C)c1,,3.16 µM (active)
CC1=C(C(=O)Nc2cccnc2)C(c2cccnc2)n2nc(-c3cccs3)nc2N1 (centres undefined),,11.2 µM (active)
CC(C)NC(=O)N1CCCC2(CCN(C(=O)c3cccn3C)CC2)C1,,inactive
O=C(CCc1nc2ccccc2c(=O)[nH]1)OCC(=O)N1CCN(S(=O)(=O)c2ccccc2)CC1,,inactive
COC(=O)/C=C\c1cc(O)ccc1O,,15.8 µM (active)
CS(=O)(=O)Nc1ccc([N+](=O)[O-])cc1OC1CCCCC1,,0.0794 µM (active)
COCOc1ccc(Br)cc1C(=O)[C@H]1O[C@H]1c1cccc(OC)c1,,0.0631 µM (active)
CCNc1ncc2ncc(=O)n(Cc3cccc(OC)c3)c2n1,,2 µM (active)
Cn1ncc(C#N)c1NC(=O)C1CC(c2ccc(Cl)cc2)=NO1 (centres undefined),,0.316 µM (active)
CC(Oc1ccc(O)cc1)(P(=O)(O)O)P(=O)(O)O,,inactive
C=CCN1CCc2cc(O)c(O)cc2[C@H](c2ccccc2)C1,,inactive
OCCNc1ncnc2nc[nH]c12,10.2% [at 11.4 µM],
CO/N=C(\C(=O)N[C@@H]1C(=O)N2C(C(=O)O)=C(COC(N)=O)CS[C@@H]12)c1ccco1,,inactive
CN(C)CCCN1c2ccccc2Sc2ccc3ccccc3c21,,1 µM (active)
Cc1cc(OCc2nc(N)nc(N)c2-c2ccc(Cl)c(Cl)c2)ccc1[N+](=O)[O-],,3.16 µM (active)
O=C1CCCC=C1[C@@H](O)C1CCCCC1,19.2% [at 11.4 µM],
N#Cc1ccc(-c2ccccc2)nc1SCC(=O)c1cccc(Cl)c1,,2.24 µM (active)
C=CC[C@@H]1C=C[C@H](O/N=C(\C)CCN2CCCc3nc(C)c(C)cc32)[C@H](CO)O1,29.1% [at 11.4 µM],
CO[C@@H]1COC(=O)[C@H]2CCCN2C(=O)[C@@H](C)COC(=O)[C@H](COCc2ccccc2)NC(=O)C/C=C\[C@H]1C,12.9% [at 11.4 µM],
Cc1noc(C)c1-c1ccc2ncnc(N3CCN(C)CC3)c2c1,,inactive
CCOC(=O)C1=C(c2ccccc2)N=c2s/c(=C\c3cccc(O)c3)c(=O)n2C1c1cccs1 (centres undefined),,10 µM (active)
COc1cccc2cc3c(=O)oc4ccccc4c3nc12,,3.98 µM (active)
CCN(CC)CCOC(=O)C1(c2ccc([N+](=O)[O-])cc2)CCCC1,,inactive
CN1CCN(c2ncc3nc(-c4ccc(Cl)cc4)c(=O)n(Cc4cccs4)c3n2)CC1,,inactive

# Reference: PubChem BioAssay AID1851 (National Center for Advancing Translational Sciences (NCATS), 2009)
